High-throughput results: PubChem, National Center for Advancing Translational Sciences (NCATS)
G9a inh: G9a (human) methyltransferase inhibition; Potency, µM (highest dose often 102 µM), inactives show top-dose activity, negative = inhibition, actives largely listed as inhibitors; hit rate 8.8% among 350,000; G9a H3K9 monomethylation, AlphaScreen, 2 h; Q96KQ7; further: potency means the concentration at half of the fitted maximal effect; nearly all actives have a fitted effect of over 75% in size
Target sequence (Q96KQ7 913-1193 limits assumed): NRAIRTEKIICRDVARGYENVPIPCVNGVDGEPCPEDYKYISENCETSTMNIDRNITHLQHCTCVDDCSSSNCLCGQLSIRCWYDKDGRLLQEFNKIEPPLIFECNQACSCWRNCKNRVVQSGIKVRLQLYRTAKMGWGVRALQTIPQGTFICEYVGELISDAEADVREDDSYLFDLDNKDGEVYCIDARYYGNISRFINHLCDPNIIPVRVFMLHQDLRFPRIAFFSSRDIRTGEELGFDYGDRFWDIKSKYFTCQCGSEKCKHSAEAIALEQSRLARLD
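Signal arises when biotinylated H3K9 peptide, once monomethylated, bridges streptavidin donor and antibody-captured acceptor beads. Enzyme at 20 nM was preincubated 15 min with test compounds; peptide 500 nM and SAM 20 uM then reacted for 2 h.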
Sfp inh: inhibitors of Bacillus subtilis Sfp phosphopantetheinyl transferase; Q9F4F7; Biochemical Sfp PPTase activity, qHTS; Potency, µM, inactives show largest response in the series, negative = inhibition, most hits filed as inhibitors; hit rate 3.5% among 310,000; AID 1490;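 further: the enzyme is Sfp with the accession as filed and its product quenches rhodamine fluorescence; potency means the concentration at half of the fitted maximal effect; 0% = enzyme reaction without inhibitor and -100% = no enzyme wells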
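Fluorescence-quenching assay with 15 nM Sfp, 5 uM rhodamine-CoA and 12.5 uM BHQ-2-labelled ybbR peptide in pH 7.6 Hepes/MgCl2 buffer. Enzyme was pre-incubated with compound for 15 min at room temperature. Rate was taken from the 30-min fluorescence change (525/598 nm).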
Tau fibril FP: tau fibrillization inhibition (FP); P10636; K18 P301L tau heparin fibrillization, Alexa594 FP, 6 h; Potency, µM (series often up to 57.7 µM), without a hit: at the top dose activity, negative = inhibition, actives largely listed as inhibitors; hit rate 0.39% among 280,000; AID 1468; further: potency means the concentration at half of the fitted maximal effect; nearly all actives have a fitted effect of over 55% in size
Target sequence (P10636 561-689 P618L limits assumed): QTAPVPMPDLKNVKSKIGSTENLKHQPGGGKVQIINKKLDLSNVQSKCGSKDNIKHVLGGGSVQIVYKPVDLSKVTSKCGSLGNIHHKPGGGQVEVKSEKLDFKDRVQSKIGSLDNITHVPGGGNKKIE
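Recombinant K18 P301L […], labeled with Alexa 594 at 0.24 uM over 15 uM unlabeled; heparin inducer 20 uM final; 37 C, 6 hr; FP endpoint.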
Tau ThT inhib: blocks human tau fibril formation measured by thioflavin T | recombinant tau K18 P301L, heparin-induced fibrillization, ThT fluorescence | Potency, µM (top dose mostly 57.4 µM), for inactives: top-dose activity, negative = inhibition, actives largely listed as inhibitors | hit rate 2.1% among 270,000 | AID 1460; further: potency means the concentration at half of the fitted maximal effect; nearly all actives have a fitted effect of over 55% in size
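Recombinant human tau K18 fragment […] carrying P301L, 15 uM unlabeled plus 0.24 uM Alexa 594-labeled, was fibrillized with 20 uM heparin in 100 mM sodium acetate pH 7 for 6 hr at 37 C; 30 uM ThT fluorescence read after 1 hr.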
Tau fluor cs: counter-screen for tau fibril formation inhibitors | tau K18 P301L Alexa594 fluorescence, heparin fibrillization | Potency, µM (series often up to 57.7 µM), inactives show top-dose activity change, negative = decrease | hit rate 0.93% among 280,000 | AID 1463; further: potency means the concentration at half of the fitted maximal effect; nearly all actives have a fitted effect of over 55% in size
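Human tau K18 P301L (15 uM unlabeled, 0.24 uM Alexa 594-labeled) in 100 mM sodium acetate pH 7 with 20 uM heparin, 6 hr at 37 C. ThT 30 uM added, 1 hr ambient; Alexa 594 FP and total fluorescence read at 555/632 nm.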
Coupling enz: counter-screen for Giardia aldolase inhibitors: coupling enzyme system; hit rate 0.67% among 290,000; coupling enzyme system counterscreen, AmpLite Red fluorescence; activity change, negative = inhibition, % at 58.2 µM, hits read low; AID 2472; in the data active means activity change below about -30%
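Fluorescence at 525 nm excitation and 598 nm emission measured inhibition of the coupled detection system without aldolase. Compounds (at 57.5 uM final) were preincubated 10 min at room temperature with coupling enzyme reagent before a 20 min substrate/AmpLite Red step.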
An asterisk follows results filed as active; ? = inconclusive; / = no result given; [ ] = remark or other dose. Only some compounds are listed: those with a hit (about 11% of all), similar ones and a draw of the others. Unless noted, the call rests on the fitted dose curve; in most records, active means well fitted curve in the direction sought with a large enough effect; inconclusive means small, poorly fitted or top-dose-only effect, or another doubt; inactive means no such curve, though single readings can be large; an effect the other way counts as inactive or inconclusive. Unless noted, on the % scale 0 is the no-effect control and ±100 the full control effect.

SMILES | G9a inh | Sfp inh | Tau fibril FP | Tau ThT inhib | Tau fluor cs | Coupling enz
c1ccc(CCSc2ncnc3nc[nH]c23)cc1 | -2% | 12% | 5% | -1% | 1% | -1
S=c1[nH]nc(-c2ccco2)n1/N=C/c1ccc(Cl)cc1 | 1.3µM* | -20% | 1% | ? | -22% | 5
C/C(=N\Nc1cccc(Cl)c1)c1ccc(-n2ccnc2)cc1 | 7.9µM* | 2% | 8% | ? | ? | 4
CN(C)/N=C/C=C1\CCC/C(=C\c2ccc(F)c(F)c2)C1=O | ? | 8.9µM* | 1% | 2% | -11% | -2
Cc1cccc(C)c1N(CC(O)Cn1c2ccccc2c2ccccc21)S(C)(=O)=O (stereo not drawn) | 9%[2.33 µM] | 9% | -9% | -10% | ? | -1
Cc1ccc(S(=O)(=O)CCC(=O)OCC(=O)c2cc(C)ccc2C)cc1 | 24%[12.7 µM] | / | / | / | / | /
CCN(CC)c1ccc(NC(=O)c2sc3nc4c(cc3c2N)CN(C)CC4)cc1 | ? | / | ? | 1.3µM* | ? | /
C=CCNC(=S)N/N=C/c1ccc(-c2ccc(OC)cc2)o1 | / | -8% | 9% | ? | 20µM*[quencher] | 0
COC(=O)c1cn[nH]c1NC(=S)Nc1ccc(C)cc1Cl | ? | -13% | ? | -2% | ? | 0
COc1ccc(CNC2CCSc3ccccc32)cc1OC (stereo not drawn) | 10µM* | -9% | / | / | / | 0
CCc1ccc(NC(=O)Cn2c(=O)c3cccn3c3ccccc32)cc1 | -3% | -6% | 20µM* | 12% | ? | 0
COC(=O)C1=C[C@@H](C(=O)OC)[C@@H]2C3=C(C(=O)C2(C)C)[C@H](C)n2c(=O)n(C)c(=O)n2[C@@H]3C1 | / | 14% | / | / | / | 1
COc1ccc(CN2CCN(C(=O)c3cc(OC)c(OC)c(OC)c3)CC2)cc1OC | 10µM* | -30% | 4% | -1% | 2% | -3
Brc1ccc(-c2nc3ccccn3c2Nc2ccc3c(c2)OCCO3)o1 | ? | / | 9% | ? | ? | /
CC(NC(=O)c1cc(-c2ccc(Cl)cc2)on1)c1ccccc1 (stereo not drawn) | -44%[59 µM] | / | -4% | 0% | 0% | /
O=C(NNc1nc(-c2ccc(F)cc2)cs1)c1ccccc1 | 22µM* | 50µM* | -5% | ? | -22% | 3
O=C(CCCCCn1c(=O)[nH]c2ccsc2c1=O)NCc1ccccc1 | -8%[59 µM] | / | -8% | -3% | -19% | /
CCCOc1ccc(C2C(C(=O)c3cc4ccccc4o3)=C(O)C(=O)N2c2cc(C)on2)cc1 (stereo not drawn) | 32µM* | 7% | / | / | / | -1
O=C(Cn1c(=O)n(Cc2ccco2)c(=O)c2cc(Cl)ccc21)NCC1CCCO1 (stereo not drawn) | -44%[12.7 µM] | 40µM* | -3% | -3% | -6% | 1
Cc1c(OCC(=O)NCCCN2CCOCC2)ccc2c1oc(=O)c1ccccc12 | 4% | 10% | / | / | / | /
CCOc1ccc(CCNC(=O)c2cnc3sc(N4CCC(C)CC4)nn3c2=O)cc1 | -5%[59 µM] | / | 11% | -6% | -1% | /
CCOC(=O)C1CCN(C(=O)CSc2nnc(-c3ccco3)n2-c2ccccc2)CC1 | 45µM* | 10% | -4% | 7% | 4% | 0
COc1cc(/C=N/NC(=O)CC#N)cc(Br)c1O | 1% | 0% | ? | ? | -17% | 1
COc1ccc(CC(=O)OCC(=O)NCc2ccco2)cc1OC | 50µM* | / | / | / | / | /
COC(=O)c1cc2sc(C)cc2n1Cc1ccc(Br)cc1F | 88%[59 µM] | / | 0% | ? | -26% | /
SMILES | G9a inh | Sfp inh | Tau fibril FP | Tau ThT inhib | Tau fluor cs | Coupling enz
CCCCN=C1NN=C(c2cccc([N+](=O)[O-])c2)CS1 | 11µM* | 2% | -7% | ? | -15% | -2
CCOCCc1nn2c(=O)cc(CSCC(=O)Nc3ccccc3)nc2s1 | 10% | 3% | / | / | / | /
O=C(CSc1nc2ccccc2c(=O)n1-c1ccc(F)cc1)Nc1ccc(N2CCOCC2)cc1 | 45µM* | -15% | 19% | -7% | -27% | -2
CC(CC(=O)Nc1ccccc1)NCCCN1CCCC1=O (stereo not drawn) | 8.9µM* | -20% | / | / | / | 2
Fc1ccc(CSc2ncnc3scc(-c4ccccc4)c23)cc1 | 27%[59 µM] | ? | 9% | -3% | -11% | 5
C/C(CCN1CCc2nc(-c3ccccc3)c(-c3ccccc3)cc2C1)=N\O[C@@H](C)CN1CCCCc2nc(C)c(C)cc21 | / | 5% | -1%[11.6 µM] | -8%[11.5 µM] | -1%[11.6 µM] | 4
CCN(CC)c1ccc(NC(=O)c2sc3ccccc3c2Cl)cc1 | 5µM* | / | 2% | 0.89µM* | ? | /
S=C(c1ccc(Br)cc1)N1CCCC1 | 45µM* | -11% | / | / | / | 0
O=C(COc1ccc2ccccc2c1)Nc1ccccc1C(=O)O | 10% | 12% | / | / | / | 6
COc1ccc2ccccc2c1CN1CCSCC1 | / | ? | / | / | / | 3
COC/C=C/C1=CC2=CC(=O)C(C)(OC(=O)c3ccco3)C(=O)C2=CO1 (stereo not drawn) | ? | 56µM* | ? | 25µM* | ? | 2
Cc1ccc(-n2nnnc2SC(C(=O)c2c[nH]c3ccccc23)c2ccccc2)cc1 (stereo not drawn) | -8%[59 µM] | 15% | 11µM* | 17% | ? | 4
COc1ccc(C2=CC(c3ccco3)n3ncnc3N2)cc1 (stereo not drawn) | 11µM* | -45% | ? | ? | -14% | -9
FC(F)(F)c1ccccc1NC(=S)N1CCc2ccccc2C1 | -9% | 19% | 6% | 8% | -7% | 3
Cc1ccc2cccc(NC(=O)c3ccc(-c4cccc(Cl)c4)o3)c2n1 | 4%[59 µM] | / | 0% | -6% | -12% | /
CCN1CCN(c2ccc(S(=O)(=O)N3CCCCC3)cc2NC(=O)COc2cc(C)ccc2Cl)CC1 | 10µM* | / | / | / | / | /
COc1cc(OC)cc(-c2nc3nc(C)c(CCC(=O)Nc4cc(C)cc(C)c4)c(C)n3n2)c1 | 3%[59 µM] | / | 3% | ? | -17% | /
COc1cc(NC(=O)Cn2ccn(Cc3ccccc3OC)c(=O)c2=O)cc(OC)c1 | 6%[59 µM] | / | -4% | -7% | -4% | /
COC(=O)c1ccccc1NC(=S)NC(=O)C1CC1 | 50µM* | -2% | 2% | ? | -8% | 0
O=C(N/N=C/c1ccc2c(c1)OCO2)c1ccccn1 | 54%[59 µM] | 79µM* | -8% | -14% | -1% | -2
NC(=O)CSc1nnc(-c2ccccc2F)n1C1CC1 | 7% | 16% | / | / | / | -2
CC(OC(=O)c1ccc2c(c1)OCO2)C(=O)NC1CCCCC1C (stereo not drawn) | 28µM* | / | / | / | / | /
CCOc1ccc2nc(-c3ccccc3)[nH]c2c1 | ? | -5% | 7% | ? | -19% | -9
CC1CCN(c2ccc(NC(=S)NC(=O)c3ccc(-c4cccc([N+](=O)[O-])c4)o3)cc2)CC1 | 7%[2.33 µM] | ? | -4% | 2µM* | ? | 1
